Experimental data published in PubChem BioAssay (Tox21).
Values without a mark were called inactive. Results filed as inconclusive are left out. Entries that show only a call come without a potency. The source made the active and inactive calls. Unless noted, calls come from the whole dose curve; as a rule, active = well fitted curve in the direction sought with a large enough effect in the repeat runs; inconclusive = weak or mixed curves; inactive = no such curve, though single readings can be large; an effect the other way counts as inactive or inconclusive.

Experiments:
[1] = qHTS assay for small molecule agonists of the p53 signaling pathway (AID 651631; calls by dose curve; note: nearly all actives have a fitted effect of over 15% in size)
How it was run: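 We treat p53RE-bla HCT-116 cells with compounds for 16 h at 37 °C, add LiveBLAzer B/G FRET substrate for 2 h at room temperature, and measure fluorescence intensity.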

[2] = qHTS assay for small molecules that induce genotoxicity in human embryonic kidney cells expressing luciferase-tagged ATAD5 (AID 651632); note: nearly all actives have a fitted effect of over 15% in size; note: potency is the fitted concentration of half-maximal effect
How it was run: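 DMSO vehicle served as the control. HEK293T reporter cells, 16 hr at 37C, then 30 min Amplite at room temperature; ATAD5 induction is measured as luciferase activity.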

[3] = qHTS assay for small molecule agonists of the p53 signaling pathway - cell viability (AID 651633; calls by dose curve; note: nearly all actives have a fitted effect of over 30% in size; note: potency is the fitted concentration of half-maximal effect)
How it was run: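 p53RE-bla cells were treated with compound for 16 hours at 37 C. Cytotoxicity was then measured as CellTiter-Glo luminescence after 30 min at room temperature.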

[4] = qHTS assay for small molecule disruptors of the mitochondrial membrane potential - cell viability (AID 720634; calls by dose curve;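 note: human HepG2 liver cancer cells; series mostly up to about 83 µM; nearly all actives have a fitted effect of over 20% in size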)
How it was run: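 Viability of HepG2 cells is scored from ATP content by luminescence; cells are exposed to compound for 1 hr at 37 C and 5% CO2, then dosed with m-MPI dye before the CellTiter-Glo reagent.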

[5] = qHTS assay to test for compound auto fluorescence at 535 nm (green) in HepG2 cells (AID 720675)
[6] = qHTS assay to test for compound auto fluorescence at 460 nm (blue) in HEK293 cells (AID 720678)
How it was run: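 Cells were seeded and left to adhere for 4-5 hr at 37C. Compounds were then pin-transferred. After an overnight incubation at 37C under 5% CO2, intrinsic fluorescence at 405/460 nm was measured and referenced to triamterene.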

[7] = qHTS assay to test for compound auto fluorescence at 590 nm (red) in HEK293 cells (AID 720679)
How it was run: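 Each well held 2,000 HEK293 cells in medium containing 10% dialyzed FBS. Following 4-5 hr attachment at 37C, 23 nL test compound or DMSO was added; plates sat overnight, and red fluorescence (540/590nm) was recorded.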

[8] = qHTS assay for small molecules that induce genotoxicity in human embryonic kidney cells expressing luciferase-tagged ATAD5 - cell viability (AID 651634; calls by dose curve; note: nearly all actives have a fitted effect of over 25% in size)
How it was run: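 Here HEK293T cells with the ATAD5 luciferase reporter are incubated with test compounds for 15.5 hr, and cytotoxicity is then gauged by measuring protease activity in live cells using fluorescence.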

[9] = qHTS assay to test for compound auto fluorescence at 590 nm (red) in HepG2 cells (AID 720674)
How it was run: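 HepG2 cells, 2,000 per well in MEM with 10% FBS, attached overnight at 37 C, then got 23 nL compound or DMSO. After 1 hr at 37 C, 5% CO2, red fluorescence was read at 540/590 nm against Rose Bengal sodium as reference.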

[10] = qHTS assay for small molecule disruptors of the mitochondrial membrane potential (AID 720635); note: potency is the fitted concentration of half-maximal effect
How it was run: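 HepG2 cells exposed to compound 1 hr at 37C, then Mito-MPS dye 30 min. Ratio read of aggregate (540/590 nm) versus monomer (490/535 nm) fluorescence.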

| Compound | Potency [1] | Potency [2] | Potency [3] | Potency [4] | fluorescence, % of fluorescein control [5] | fluorescence, % of triamterene [6] | fluorescence, % of fluorescent control [7] | Potency [8] | outcome [9] | outcome [5] | outcome [7] | outcome [6] | Potency [10] | fluorescence, relative to Rose Bengal [9] |
| --- | --- | --- | --- | --- | --- | --- | --- | --- | --- | --- | --- | --- | --- | --- |
| CN(C)C(=O)NC1(c2ccccc2)CCN(CCC[C@]2(c3ccc(Cl)c(Cl)c3)CCCN(C(=O)c3ccccc3)C2)CC1 | inactive | inactive | inactive | inactive | 0.0153% [at 18.6 µM] | -0.0808% [at 18.6 µM] | -0.621% [at 18.6 µM] | – | – | – | – | – | – | – |
| CC(C)NC[C@@H](O)COc1cccc2ccccc12 | inactive | – | inactive | inactive | – | – | – | inactive | inactive | inactive | inactive | – | – | – |
| CC1(C)S[C@@H]2[C@H](NC(=O)C(C(=O)O)c3ccccc3)C(=O)N2[C@H]1C(=O)O (stereo partly drawn) | inactive | inactive | inactive | inactive | – | – | – | – | inactive | inactive | inactive | inactive | – | – |
| CCOC(=O)C1CC(=O)C(=C(O)C2CC2)C(=O)C1 (stereo not drawn) | inactive | inactive | inactive | inactive | – | – | – | – | inactive | inactive | inactive | inactive | – | – |
| CN1CCN(c2c(F)cc3c(=O)c(C(=O)O)cn(CCF)c3c2F)CC1 | inactive | – | inactive | inactive | – | – | – | – | inactive | inactive | inactive | inactive | inactive | – |
| O=C1CCN(c2ccccc2)N1 | inactive | inactive | inactive | inactive | – | – | – | – | inactive | inactive | inactive | inactive | inactive | – |
| COc1ccccc1OCC(O)COC(N)=O (stereo not drawn) | inactive | inactive | inactive | – | 0.0143% [at 18.6 µM] | 0.0837% [at 18.6 µM] | 0.0645% [at 18.6 µM] | – | – | – | – | – | inactive | -0.267% [at 18.6 µM] |
| CC(C)Nc1nc(N)nc(Cl)n1 | inactive | – | inactive | inactive | – | – | – | inactive | inactive | inactive | inactive | – | inactive | – |
| C1CCOC1 | inactive | – | inactive | – | – | – | – | – | – | inactive | inactive | inactive | – | – |
| CCOc1ccc2nc(N)sc2c1 | inactive | – | inactive | – | – | – | – | – | inactive | inactive | inactive | inactive | – | – |
| O=C(O)C(=O)Cc1c[nH]c2ccccc12 | inactive | inactive | inactive | inactive | – | – | – | – | – | inactive | inactive | inactive | – | – |
| CCCCOc1cc(C(=O)NCCN(CC)CC)c2ccccc2n1 | inactive | inactive | inactive | inactive | 0.0079% [at 18.6 µM] | -0.0164% [at 18.6 µM] | -0.209% [at 18.6 µM] | – | – | – | – | – | – | -0.403% [at 18.6 µM] |
| NCCCN1CCN(CCCN)CC1 | inactive | inactive | inactive | inactive | – | – | – | – | inactive | inactive | inactive | inactive | inactive | – |
| C=Cc1ccccc1 | inactive | inactive | inactive | inactive | – | – | – | – | inactive | inactive | inactive | – | inactive | – |
| CCCCCOc1ccc(C2SC(=O)NC2=O)cc1OCC (stereo not drawn) | inactive | inactive | inactive | inactive | – | – | – | – | inactive | inactive | inactive | inactive | 29.8 µM (active) | – |
| CN(C)CC[C@@H](c1ccc(Cl)cc1)c1ccccn1 | inactive | – | inactive | inactive | – | – | – | inactive | inactive | inactive | inactive | inactive | inactive | – |
| C1CSCCS1 | inactive | inactive | inactive | inactive | – | – | – | – | – | inactive | inactive | – | inactive | – |
| Cc1ncc(CO)c(CN)c1O | inactive | inactive | inactive | inactive | – | – | – | – | – | inactive | inactive | inactive | – | – |
| O=C1N(c2ccccc2)c2ccccc2C1(Cc1ccncc1)Cc1ccncc1 | inactive | inactive | inactive | inactive | – | – | – | – | inactive | inactive | inactive | inactive | inactive | – |
| N#Cc1ccc(C(c2ccc(C#N)cc2)n2cncn2)cc1 | – | inactive | inactive | inactive | – | – | – | inactive | inactive | inactive | inactive | inactive | inactive | – |
| CO[Si](C)(C)OC | inactive | – | inactive | inactive | – | – | – | inactive | inactive | inactive | inactive | inactive | – | – |
| CC(C)NCC(O)COc1ccc(CCOCC2CC2)cc1 (stereo not drawn) | inactive | – | inactive | inactive | – | – | – | inactive | – | inactive | inactive | inactive | inactive | – |
| Cc1ccc(C(C)C)cc1O | – | inactive | inactive | inactive | – | – | – | inactive | inactive | inactive | inactive | inactive | 48.6 µM (active) | – |

| Compound | Potency [1] | Potency [2] | Potency [3] | Potency [4] | fluorescence, % of fluorescein control [5] | fluorescence, % of triamterene [6] | fluorescence, % of fluorescent control [7] | Potency [8] | outcome [9] | outcome [5] | outcome [7] | outcome [6] | Potency [10] | fluorescence, relative to Rose Bengal [9] |
| --- | --- | --- | --- | --- | --- | --- | --- | --- | --- | --- | --- | --- | --- | --- |
| CC1(O)CSC(C)(O)CS1 (stereo not drawn) | – | inactive | inactive | inactive | – | – | – | inactive | – | inactive | inactive | inactive | – | – |
| CN1CCN(C2=Nc3cc(F)ccc3Cc3ccccc32)CC1 | – | inactive | inactive | inactive | – | – | – | inactive | inactive | inactive | inactive | – | – | – |
| CN1CCN(C2=Nc3ccccc3Oc3ccc(Cl)cc32)CC1 | – | inactive | inactive | inactive | -0.116% [at 18.6 µM] | – | 0.151% [at 18.6 µM] | inactive | – | – | – | – | – | 0.128% [at 18.6 µM] |
| Cn1cnc2c(F)c(Nc3ccc(Br)cc3Cl)c(C(=O)NOCCO)cc21 | – | inactive | inactive | inactive | – | – | – | inactive | inactive | inactive | inactive | inactive | – | – |
| CCCNC(C)(C)COC(=O)c1ccccc1 | – | inactive | inactive | inactive | – | – | – | inactive | inactive | inactive | inactive | inactive | inactive | – |
| CC1CN(c2ccccc2)NC1=O (stereo not drawn) | – | inactive | inactive | inactive | – | – | – | inactive | inactive | inactive | inactive | inactive | – | – |
| C[C@@H]1CN(c2c(F)c(F)c3c(=O)c(C(=O)O)cn(C4CC4)c3c2F)C[C@H](C)N1 | – | inactive | inactive | inactive | – | – | – | inactive | – | inactive | inactive | inactive | inactive | – |
| CCOc1ccc(NC(N)=O)cc1 | – | inactive | inactive | inactive | – | – | – | inactive | – | inactive | inactive | – | – | – |
| CN1C(=O)CC(c2ccccc2)C1=O (stereo not drawn) | – | inactive | inactive | inactive | – | – | – | inactive | inactive | inactive | inactive | – | – | – |
| CC(C)C[C@H](NC(=O)OCC1c2ccccc2-c2ccccc21)C(=O)O | – | 12.2 µM (active) | inactive | inactive | – | – | – | inactive | inactive | inactive | inactive | inactive | – | – |
| O=CCCc1ccccc1 | – | inactive | inactive | inactive | – | – | – | inactive | inactive | inactive | inactive | inactive | – | – |
| CC(=O)OC1C2(C)CCC(C2)C1(C)C (stereo not drawn) | – | inactive | inactive | inactive | – | – | – | inactive | inactive | inactive | inactive | inactive | inactive | – |
| CCOC(=O)CS | – | inactive | inactive | inactive | – | – | – | inactive | inactive | inactive | inactive | inactive | – | – |
| CCCCC(CC)COC(=O)COc1cc(Cl)c(Cl)cc1Cl (stereo not drawn) | – | inactive | inactive | inactive | – | – | – | inactive | inactive | inactive | inactive | inactive | – | – |
| CCCCCCCCCCCCOCCOS(=O)(=O)O | – | inactive | 61.1 µM (active) | inactive | – | – | – | inactive | inactive | inactive | inactive | inactive | – | – |
| CCCCCCCCCCCCCCCCOP(=O)([O-])OCC[N+](C)(C)C | – | inactive | inactive | inactive | – | – | – | inactive | – | inactive | inactive | inactive | – | – |
| CCN(CCCc1ccccc1)CCCc1ccccc1 | – | inactive | inactive | inactive | -0.0397% [at 18.6 µM] | 0.0775% [at 18.6 µM] | -0.195% [at 18.6 µM] | inactive | – | – | – | – | – | 0.32% [at 18.6 µM] |
| Cc1ccc(C)c(N)c1 | – | inactive | inactive | inactive | – | – | – | inactive | inactive | inactive | inactive | inactive | – | – |
| CC1=C2[C@H](/C=C(\C)C(=O)O)CC[C@@H](C)[C@H]2CC1 | – | inactive | inactive | inactive | – | – | – | inactive | inactive | inactive | inactive | inactive | – | – |
| CN(C)CCOc1ccccc1Cc1ccccc1 | – | inactive | inactive | inactive | – | – | – | inactive | – | inactive | inactive | inactive | 2.66 µM (active) | – |
| Cc1ccc([N+](=O)[O-])c(N)c1 | – | inactive | inactive | inactive | – | – | – | inactive | – | inactive | inactive | inactive | inactive | – |
| CCCCCCCOC(=O)CCC | – | inactive | inactive | inactive | – | – | – | inactive | inactive | inactive | inactive | inactive | inactive | – |
